Measured values: PubChem BioAssay AID1159580 (chemical genetic matrix, 2015)
Where “and” joins values, the source holds several entries; their conditions need not be identical. Identical values can stand only once. About 2,000 (36%) of roughly 5,500 compounds were called active. About 18% were inconclusive and are not listed. Cut-off read from the data, not from the text of the source: active = normalized growth mostly below about 0.91 (no sharp cut-off); inconclusive = no clear call, values can overlap the other calls; inactive = mostly above about 0.92. The list shows a part of the results.

Test: chemical genetic growth profiling, strain panel (AID 1159580);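 note: tested at 20 µM; growth read once vehicle control cultures reached saturation at 30 °C; 1 = growth at the plate median or of vehicle wells; lower values mean less growth of the strain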
Details: S. cerevisiae deletion strains, growth OD

Measured: normalized growth

C[C@]12CCC3c4ccc(O)cc4CCC3C1C[C@@H](O)[C@@H]2O (some centres undefined)
inactive: locus YAL013W, strain DEP1, hits give low values 0.994 | locus YAL021C, strain ccr4, hits give low values 1.01 | locus YAL026C, strain drs2, hits give low values 1 | locus YAL030W, strain snc1, hits give low values 1.02 | locus YBL061C, strain skt5, hits give low values 1.02 | locus YBR009C, strain hhf1, hits give low values 1.02 | locus YBR021W, strain FUR4, hits give low values 1.01 | locus YBR023C, strain chs3, hits give low values 1.03 | locus YBR171W, strain sec66, hits give low values 1.02 | locus YBR229C, strain ROT2, hits give low values 0.962 | locus YBR231C, strain swc5, hits give low values 0.988 | locus YBR279W, strain paf1, hits give low values 1.04 | locus YCL011C, strain gbp2, hits give low values 1.05 | locus YCL016C, strain dcc1, hits give low values 1.05 | locus YCL029C, strain bik1, hits give low values 0.984 | locus YCL061C, strain MRC1, hits give low values 1.03 | locus YCL069W, strain vba3, hits give low values 1.01 | locus YCR088W, strain abp1, hits give low values 1.01 | locus YDL005C, strain med2, hits give low values 1.02 | locus YDL035C, strain GPR1, hits give low values 0.969 | locus YDL040C, strain nat1, hits give low values 1.01 | locus YDL074C, strain BRE1, hits give low values 0.951 | locus YDL101C, strain DUN1, hits give low values 0.997 | locus YDL185W, strain tfp1, hits give low values 0.974 | locus YDL192W, strain arf1, hits give low values 0.985 | locus YDR001C, strain nth1, hits give low values 1.01 | locus YDR069C, strain doa4, hits give low values 1 | locus YDR101C, strain arx1, hits give low values 0.945 | locus YDR137W, strain rgp1, hits give low values 1.06 | locus YDR150W, strain NUM1, hits give low values 0.989 | locus YDR159W, strain sac3, hits give low values 0.979 | locus YDR162C, strain NBP2, hits give low values 0.968 | locus YDR195W, strain ref2 0.999 | locus YDR297W, strain sur2, hits give low values 1.03 | locus YDR318W, strain mcm21, hits give low values 1 | locus YDR334W, strain swr1, hits give low values 1.02 | locus YDR335W, strain msn5, hits give low values 1.02 | locus YDR388W, hits give low values 0.982 | locus YDR392W, strain spt3, hits give low values 1.01 | locus YDR502C, strain sam2, hits give low values 0.993 | locus YEL003W, strain gim4, hits give low values 0.994 | locus YEL037C, strain rad23, hits give low values 1.01 | locus YEL061C, strain CIN8 (second series), hits give low values 1.01 | locus YEL061C, strain CIN8, hits give low values 0.997 | locus YER015W, strain faa2, hits give low values 1.02 | locus YER016W, strain bim1, hits give low values 1 | locus YER110C, hits give low values 0.983 | locus YER111C, strain swi4, hits give low values 1.03 | locus YER155C, strain BEM2 (second series), hits give low values 1.02 | locus YER155C, strain BEM2, hits give low values 0.993 | locus YER167W, strain BCK2, hits give low values 1 | locus YFR010W, strain ubp6, hits give low values 1.01 | locus YGL078C, strain dbp3, hits give low values 0.995 | locus YGL086W, strain mad1, hits give low values 0.971 | locus YGL167C, strain pmr1, hits give low values 1.03 | locus YGL173C, strain kem1, hits give low values 1.01 | locus YGL227W, strain vid30, hits give low values 1.02 | locus YGL240W, strain doc1, hits give low values 1.03 | locus YGL248W, strain PDE1, hits give low values 0.988 | locus YGL253W, strain hxk2, hits give low values 1 | locus YGR135W, strain pre9, hits give low values 1.07 | locus YGR252W, strain gcn5, hits give low values 1.07 | locus YHR013C, strain ard1, hits give low values 1.05 | locus YHR027C, strain rpn1, hits give low values 1.02 | locus YHR030C, strain SLT2, hits give low values 0.993 and 1.01 | locus YHR079C, strain IRE1 (second series), hits give low values 0.987 | locus YHR079C, strain IRE1, hits give low values 0.992 | locus YHR094C, strain hxt1, hits give low values 0.984 | locus YHR129C, strain ARP1, hits give low values 0.994 | locus YHR142W, strain chs7, hits give low values 1.02 | locus YHR200W, strain rpn10, hits give low values 1 | locus YIL066C, strain RNR3, hits give low values 0.977 | locus YIL073C, strain SPO22, hits give low values 0.991 | locus YIL125W, strain kgd1, hits give low values 0.985 | locus YIR030C, strain dcg1, hits give low values 0.994 | locus YJL092W, strain hpr5, hits give low values 1.02 | locus YJL095W, strain BCK1 (second series), hits give low values 1.02 | locus YJL095W, strain BCK1, hits give low values 1 and 0.994 | locus YJL115W, strain asf1, hits give low values 1.02 | locus YJL129C, strain trk1, hits give low values 1.03 | locus YJL134W, strain LCB3, hits give low values 0.989 | locus YJL154C, strain vps35, hits give low values 1.01 | locus YJL164C, strain tpk1, hits give low values 1.01 | locus YJL166W, strain qcr8, hits give low values 1.05 | locus YJL168C, strain set2, hits give low values 1.01 | locus YJL187C, strain SWE1 (second series), hits give low values 0.996 | locus YJL187C, strain SWE1, hits give low values 1.04 | locus YJR043C, strain POL32, hits give low values 0.976 | locus YJR066W, strain TOR1, hits give low values 0.97 | locus YJR075W, strain HOC1, hits give low values 0.992 | locus YKL009W, strain mrt4, hits give low values 0.973 | locus YKL068W, hits give low values 0.986 | locus YKL085W, strain MDH1 (second series), hits give low values 1.01 | locus YKL085W, strain MDH1, hits give low values 1.01 | locus YKL160W, strain elf1, hits give low values 1.05 | locus YKR001C, strain vps1, hits give low values 0.972 | locus YKR026C, strain gcn3, hits give low values 1.02 | locus YKR091W, strain srl3, hits give low values 1.02 | locus YLL001W, strain dnm1, hits give low values 1.05 | locus YLL026W, hits give low values 1.02 | locus YLL041C, strain sdh2, hits give low values 1.01 | locus YLR027C, strain aat2, hits give low values 1.01 | locus YLR039C, strain RIC1, hits give low values 1.03 | locus YLR058C, strain SHM2, hits give low values 0.977 | locus YLR102C, strain apc9, hits give low values 0.996 | locus YLR113W, strain HOG1, hits give low values 0.97 | locus YLR221C, strain rsa3, hits give low values 1.05 | locus YLR258W, strain gsy2, hits give low values 1.01 | locus YLR262C, strain YPT6 (second series), hits give low values 1.04 | locus YLR262C, strain YPT6, hits give low values 0.925 | locus YLR268W, strain sec22, hits give low values 0.987 | locus YLR320W, strain mms22, hits give low values 1.07 | locus YLR330W, strain CHS5, hits give low values 0.984 | locus YLR342W, strain FKS1 (second series), hits give low values 0.999 | locus YLR342W, strain FKS1, hits give low values 1.02 | locus YLR357W, strain rsc2, hits give low values 1.03 | locus YLR370C, strain arc18, hits give low values 1.02 | locus YLR371W, strain rom2, hits give low values 1.01 | locus YLR384C, strain iki3, hits give low values 1.02 | locus YLR418C, strain cdc73, hits give low values 1.02 | locus YML016C, strain PPZ1, hits give low values 0.989 | locus YML032C, strain rad52, hits give low values 0.967 | locus YML120C, strain ndi1, hits give low values 1.04 | locus YML124C, strain tub3, hits give low values 0.996 | locus YMR058W, strain fet3, hits give low values 1.01 | locus YMR078C, strain ctf18, hits give low values 0.991 | locus YMR125W, strain sto1, hits give low values 1.02 | locus YMR129W, hits give low values 1 | locus YMR205C, strain PFK2, hits give low values 1.04 | locus YMR223W, strain ubp8, hits give low values 1.02 | locus YMR231W, strain pep5, hits give low values 1.02 | locus YMR307W, strain GAS1, hits give low values 0.954 | locus YNL067W, strain RPL9B, hits give low values 0.994 | locus YNL071W, strain lat1, hits give low values 1.02 | locus YNL153C, strain GIM3, hits give low values 0.976 | locus YNL183C, strain NPR1, hits give low values 0.962 | locus YNL209W, strain ssb2, hits give low values 1.03 | locus YNL233W, strain BNI4, hits give low values 0.987 | locus YNL248C, strain rpa49, hits give low values 1.05 | locus YNL250W, strain rad50, hits give low values 0.987 | locus YNL271C, strain bni1, hits give low values 0.991 | locus YNL298W, strain CLA4, hits give low values 0.99 | locus YNL307C, strain MCK1, hits give low values 0.999 | locus YNL322C, strain KRE1 (second series), hits give low values 1.05 | locus YNR049C, strain mso1, hits give low values 1.02 | locus YNR052C, strain pop2, hits give low values 0.982 | locus YOL012C, strain htz1 1.25 | locus YOL147C, strain pex11, hits give low values 0.993 | locus YOR001W, strain rrp6, hits give low values 0.998 | locus YOR061W, strain CKA2, hits give low values 0.973 | locus YOR069W, strain VPS5, hits give low values 0.997 | locus YOR070C, strain gyp1, hits give low values 1.02 | locus YOR080W, strain dia2, hits give low values 1.02 | locus YOR083W, strain WHI5, hits give low values 1.06 | locus YOR106W, strain vam3, hits give low values 1.03 | locus YOR136W, strain idh2, hits give low values 0.987 | locus YOR144C, strain elg1, hits give low values 0.993 | locus YOR184W, strain ser1, hits give low values 1 | locus YOR231W, strain MKK1, hits give low values 0.972 | locus YOR265W, strain rbl2, hits give low values 1.02 | locus YOR270C, strain vph1, hits give low values 1.04 | locus YOR290C, strain snf2, hits give low values 0.975 | locus YOR316C, strain cot1, hits give low values 0.985 | locus YPL051W, strain arl3, hits give low values 1.02 | locus YPL078C, strain atp4, hits give low values 1.05 | locus YPL106C, strain sse1, hits give low values 1.06 | locus YPL240C, strain hsp82, hits give low values 1.03 | locus YPL241C, strain CIN2, hits give low values 0.989 | locus YPL256C, strain CLN2, hits give low values 1 | locus YPR119W, strain clb2, hits give low values 0.989 | locus YPR141C, strain kar3, hits give low values 0.989 | locus YPR163C, strain tif3, hits give low values 0.996 | locus YPR167C, strain met16, hits give low values 0.999 | strain wtn01, hits give low values 1.01
